In test [1] the target is Cytochrome P450 2C9 (Homo sapiens) (UniProt P11712). Put plainly: qHTS Assay for Inhibitors and Substrates of Cytochrome P450 2C9 (AID 883). Further: potency means the concentration at half of the fitted maximal effect; nearly all actives have a fitted effect of over 60% in size. The procedure, abridged:
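Human CYP2C9 (10nM) with Luciferin-H at 100uM (its KM) in 25mM KPO4; compound preincubated 10 min at 37C, then NADPH regeneration for 60 min at 37C. Luciferin read by luminescence after detection reagent; normalized to 57uM sulphaphenazole as full inhibition.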
Background: Quantitative high-throughput screening tests each substance at several concentrations.

Test [2] addresses Lysosomal acid glucosylceramidase (Homo sapiens) (UniProt P04062). Put plainly: Glucocerebrosidase-p2 (AID 348; in the data active means potency below about 10 µM; further: potency means the concentration at half of the fitted maximal effect). The conditions noted are these: purified GBA, blue fluorogenic substrate, 40 min. The gist of the method: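 Compounds titrated from 0.6 nM upwards against 0.2 nM enzyme in pH 5.9 citric acid/KH2PO4, taurocholate, tween-20; blue fluorogenic substrate 80 uM, 40 min room temperature, stopped and read Ex 365/Em 440 for AC50.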

Test [3] is described as follows: AP1 Signaling Pathway (AID 357; active means well fitted curve in either direction with a large enough effect, not every such curve was filed as active;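 further: ME-180 reporter cells stimulated with EGF at its EC50 level; on the % scale 0 is the no-effect control and ±100 the full control effect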). The conditions noted are these: ME-180 AP-1-bla reporter, EGF-induced, beta-lactamase ratio, 5 h; at 7.69 µM (top of the series) unless noted. The procedure, abridged:
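A ratiometric CCF4 readout (405 nm excitation; 460 and 530 nm emission) quantified AP-1-driven beta-lactamase in ME-180 cells after 5 h with compound and EC50 EGF; AC50 values were derived for activators and inhibitors.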

Test [4] has as its target Cytochrome P450 1A2 (Homo sapiens) (UniProt P05177). Put plainly: p450-cyp1a2 (AID 410; calls by dose curve; further: potency means the concentration at half of the fitted maximal effect). The procedure, abridged:
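Luminescent readout of luciferin formed from Luciferin-ME by human CYP1A2; data normalized against complete inhibition by 57 uM furafylline. Enzyme 20nM, substrate 100uM at Km, 100mM KPO4 buffer, 60 min reaction at room temperature.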

Test [5] can be described thus: NFAT Signaling Pathway (AID 444; active means well fitted curve in either direction with a large enough effect, not every such curve was filed as active;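 further: carbachol stimulus at about its EC50 of 1 µM final; on the % scale 0 is the no-effect control and ±100 the full control effect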). The conditions noted are these: Jurkat NFAT-bla M1, carbachol, beta-lactamase ratio, 5 h; at 7.69 µM (top of the series) unless noted. The gist of the method: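 Jurkat cells with NFAT-driven β-lactamase reporter and co-expressed M1 receptor, stimulated with carbachol (final 1 uM, ~EC50), compound titration, 5 h at 37 °C. CCF4 loaded 1 h at RT; 460/530 nm ratio gave %activity and AC50.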

Test [6] is described as follows: Stat Signaling Pathway (AID 446; active means well fitted curve in either direction with a large enough effect, not every such curve was filed as active;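 further: ME-180 cervical cancer cells given 40 pM IL-6 alongside compound; SIE-controlled beta-lactamase reporter measured as 460/530 nm FRET emission ratio; on the % scale 0 is the no-effect control and ±100 the full control effect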). The conditions noted are these: ME-180 (cervical carcinoma) SIE beta-lactamase reporter, IL-6 stimulated, 5 h; at 7.69 µM (top of the series) unless noted. The gist of the method:
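ME-180 cells carrying a SIE-driven beta-lactamase reporter are stimulated with 40 pM IL-6 for 5 h at 37C in the presence of compound. The 460/530 nm FRET substrate ratio is read after 2.5 h at RT. Data are normalised to 300 pM IL-6 and to 125 nM JAK inhibitor controls.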

For test [7], the target named is Glucocorticoid receptor (Homo sapiens) (UniProt P04150). In words: GR-EFC Redistribution (AID 451; calls by dose curve; further: potency means the concentration at half of the fitted maximal effect). The conditions noted are these: CHO-K1 GR-EFC translocation, beta-gal luminescence, 2 h. The procedure, abridged:
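CHO-K1 cells expressing nuclear EA and GR-ED fragments of b-gal; compounds titrated up to 46 uM final, 2 h at 37 C. GR nuclear translocation read as complemented b-gal luminescence after 1 h RT detection.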

Test [8] concerns the target Mitogen-activated protein kinase 10 (Mus musculus) (UniProt Q61831). In words: JNK3 AlphaScreen Assay (AID 530; active means well fitted curve in either direction with a large enough effect, not every such curve was filed as active;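 further: kinase came from lysate of stimulated human HepG2 cells; signal reports phosphorylation of biotinylated GST-cJun 1-79 at Ser73 with 10 µM ATP; on the % scale 0 is the no-effect control and ±100 the full control effect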). The gist of the method:
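Pre-activated (IL-1β/TNFα) JNK3 in HepG2 lysates phosphorylates biotin-GST-cJun(1-79), 10 uM ATP; anti-phospho-cJun(Ser73) AlphaScreen read at room temperature, pH 7.6 Tris buffer. Compounds pre-incubated 15 min as titrations.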

Test [9] has as its target 3',5'-cyclic-AMP phosphodiesterase 4B (Homo sapiens) (UniProt Q07343). In words: qHTS Assay for Inhibitors of PDE-IV (AID 607; active means well fitted activation curve with a large enough effect in the main read-out, with a control signal flat, not every such curve was filed as active; further: % of control where 0% means no effect). The procedure, abridged:
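HEK293 ACTOne cells with CNG channel (1000/well), endogenous PDE4; membrane potential dye, compounds up to 22.9 uM final. Fluorescence Ex 535/Em 590; RO 20-1724 (100 uM final) as reference.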

Test [10] deals with Cytochrome P450 3A4 (Homo sapiens) (UniProt P08684). Put plainly: qHTS Assay for Activators of Cytochrome P450 3A4 (AID 885). Further: nearly all actives have a fitted effect of over 65% in size. The procedure, abridged:
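Human CYP3A4 (20 nM) with Luciferin-PPXE at 25 uM (its KM) in 200 mM KPO4; 10 min compound preincubation, then NADPH regeneration and 60 min reaction at RT. Luciferin read by luminescence; normalized to 57 uM ketoconazole full inhibition.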

Test [11] can be described thus: qHTS Assay for Lipid Storage Modulators (AID 1519; calls by dose curve). Conditions: Drosophila S3 cells, BODIPY lipid droplet/cell ratio, laser cytometry, cells loaded with oleic acid; for activity change, negative = inhibition: at 57.5 µM (top of the series). The procedure, abridged: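 Cells seeded at 5,000 per well were treated with compounds over a concentration series and loaded with oleic acid (400 uM, as added). Lipid droplet fluorescence (488 nm excitation, 500-530 nm channel) was read by laser-scanning cytometry and normalized to 20 uM Triacsin C.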

In test [12] the target is Dual specificity protein kinase CLK4 (Homo sapiens) (UniProt Q9HAZ1). In words: qHTS Assay for Inhibitors of CDC-like Kinase 4 (Kinase-Glo Assay) (AID 1770). Further: nearly all actives have a fitted effect of over 65% in size. Further: potency means the concentration at half of the fitted maximal effect. The gist of the method: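 Substrate mix (RS peptide 100 uM, ATP 1 uM) dispensed, compound pinned in, then Clk4 added to 25 nM final. Incubated 4.5 h at RT; Kinase-Glo reagent added, luminescence read after 5 min.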

For test [13] the target is unchanged. In words: qHTS Assay for Inhibitors of CDC-like Kinase 4 (ADP-FP Assay) (AID 1795).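 Further: recombinant human CLK4 phosphorylating RS repeat peptide at 1 µM ATP; on the % scale 0 is the no-effect control and ±100 the full control effect; nearly all actives have a fitted effect of over 60% in size.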 The procedure, abridged:
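Clk4 6.25 nM; RS peptide 100 uM; ATP 1 uM; 25 mM Tris pH 7.5, 10 mM MgCl2; 1 h reaction. ADP detected via antibody/orange tracer FP displacement; TG003 positive control.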

Test [14] deals with Ubiquitin carboxyl-terminal hydrolase 1 (Homo sapiens) (UniProt O94782). Put plainly: Inhibitors of USP1/UAF1: Pilot qHTS (AID 504865).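 Further: rhodamine fluorescence freed from ubiquitin-rhodamine substrate followed over time; top concentration of the series differs between compounds; on the % scale 0 is the no-effect control and ±100 the full control effect; nearly all actives have a fitted effect of over 35% in size.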 The gist of the method:
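In 50mM HEPES pH 7.8 containing 0.5mM EDTA, 1mM TCEP, 0.1 mg/ml BSA and 0.01% Tween-20, 1nM USP1/UAF1 is exposed to compound for 15 min, then Ub-Rho (150nM final) is added and fluorescence is read over time.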

Test [15] can be described thus: Primary qHTS for small molecule stabilizers of the endoplasmic reticulum resident proteome: Secreted ER Calcium Modulated Protein (SERCaMP) assay (AID 1508630). Further: on the % scale 0 is the no-effect control and ±100 the full control effect. The gist of the method: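 GLuc-SERCaMP-expressing SH-SY5Y cells, pretreated 16 h with compound, are challenged with thapsigargin to empty ER calcium stores; after 4 h, coelenterazine is added directly to the medium and luminescence is imaged.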

Test [16] deals with Glucocorticoid receptor (Homo sapiens) (UniProt P04150). Put plainly: GR-GFP Redistribution (AID 450;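 active means compounds whose dose series gives a full or clear partial fitted curve of increased nuclear translocation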; further: potency means the concentration at half of the fitted maximal effect). The conditions noted are these: U2OS GR-GFP nuclear translocation, laser cytometry, 2 h.
Test [17] has as its target Dual specificity protein kinase CLK4 (Homo sapiens) (UniProt Q9HAZ1). Put plainly: qHTS Assay for Inhibitors of CDC-like Kinase 4 (ADP-Glo Assay) (AID 1771). Further: on the % scale 0 is the no-effect control and ±100 the full control effect; nearly all actives have a fitted effect of over 70% in size. The gist of the method: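 Luminescence from ADP-Glo reports ADP produced by 25 nM Clk4 acting on 100 uM RS repeat peptide with 1 uM ATP over 1 hr at room temperature; residual ATP is depleted before ADP is converted to ATP for detection.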

The target of test [18] is Cytochrome P450 3A4 (Homo sapiens) (UniProt P08684). In words: qHTS Assay for Inhibitors and Substrates of Cytochrome P450 3A4 (AID 884). Further: potency means the concentration at half of the fitted maximal effect; nearly all actives have a fitted effect of over 50% in size. The gist of the method: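 20 nM human CYP3A4 with 25 uM Luciferin-PPXE (at KM) in 200 mM KPO4, preincubated 10 min with compound; NADPH regeneration started a 60 min RT reaction. Luciferin detected by luminescence, normalized to 57 uM ketoconazole as full inhibition.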

The target of test [19] is Cytochrome P450 2C19 (Homo sapiens) (UniProt P33261). Put plainly: qHTS Assay for Inhibitors and Substrates of Cytochrome P450 2C19 (AID 899). Further: potency means the concentration at half of the fitted maximal effect; nearly all actives have a fitted effect of over 60% in size. The procedure, abridged:
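5 nM human CYP2C19 with 10uM Luciferin-H EGE (at KM) in 50mM KPO4, compound preincubated 10 min at 37C, then NADPH regeneration for 60 min at 37C. Luciferin read by luminescence after detection reagent; normalized to 57uM ketoconazole as full inhibition.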

Where [20] appears, read: measured here: cell count channel max response.
[21] abbreviates: measured here: lipid channel max response.

Records with an inconclusive call do not appear. Activity calls are given as the source filed them. Unless noted, the call rests on the fitted dose curve; in most records, active means well fitted curve in the direction sought with a large enough effect; inconclusive means small, poorly fitted or top-dose-only effect, or another doubt; inactive means no such curve, though single readings can be large; an effect the other way counts as inactive or inconclusive.

Sequence of Dual specificity protein kinase CLK4 (Homo sapiens) (Q9HAZ1 whole entry, looked up): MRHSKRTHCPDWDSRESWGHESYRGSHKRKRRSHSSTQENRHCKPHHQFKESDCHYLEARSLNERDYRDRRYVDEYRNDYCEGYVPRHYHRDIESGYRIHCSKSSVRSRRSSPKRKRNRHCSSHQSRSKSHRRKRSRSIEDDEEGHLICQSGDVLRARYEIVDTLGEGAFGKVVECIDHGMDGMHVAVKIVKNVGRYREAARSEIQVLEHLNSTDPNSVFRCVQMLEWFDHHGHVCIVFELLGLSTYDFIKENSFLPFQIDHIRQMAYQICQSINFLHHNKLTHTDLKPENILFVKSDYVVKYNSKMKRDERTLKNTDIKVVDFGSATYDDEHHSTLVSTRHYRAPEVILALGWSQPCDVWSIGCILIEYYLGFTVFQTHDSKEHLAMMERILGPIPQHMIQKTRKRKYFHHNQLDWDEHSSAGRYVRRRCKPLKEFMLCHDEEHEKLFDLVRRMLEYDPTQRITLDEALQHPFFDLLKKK
Sequence of 3',5'-cyclic-AMP phosphodiesterase 4B (Homo sapiens) (Q07343 whole entry, looked up): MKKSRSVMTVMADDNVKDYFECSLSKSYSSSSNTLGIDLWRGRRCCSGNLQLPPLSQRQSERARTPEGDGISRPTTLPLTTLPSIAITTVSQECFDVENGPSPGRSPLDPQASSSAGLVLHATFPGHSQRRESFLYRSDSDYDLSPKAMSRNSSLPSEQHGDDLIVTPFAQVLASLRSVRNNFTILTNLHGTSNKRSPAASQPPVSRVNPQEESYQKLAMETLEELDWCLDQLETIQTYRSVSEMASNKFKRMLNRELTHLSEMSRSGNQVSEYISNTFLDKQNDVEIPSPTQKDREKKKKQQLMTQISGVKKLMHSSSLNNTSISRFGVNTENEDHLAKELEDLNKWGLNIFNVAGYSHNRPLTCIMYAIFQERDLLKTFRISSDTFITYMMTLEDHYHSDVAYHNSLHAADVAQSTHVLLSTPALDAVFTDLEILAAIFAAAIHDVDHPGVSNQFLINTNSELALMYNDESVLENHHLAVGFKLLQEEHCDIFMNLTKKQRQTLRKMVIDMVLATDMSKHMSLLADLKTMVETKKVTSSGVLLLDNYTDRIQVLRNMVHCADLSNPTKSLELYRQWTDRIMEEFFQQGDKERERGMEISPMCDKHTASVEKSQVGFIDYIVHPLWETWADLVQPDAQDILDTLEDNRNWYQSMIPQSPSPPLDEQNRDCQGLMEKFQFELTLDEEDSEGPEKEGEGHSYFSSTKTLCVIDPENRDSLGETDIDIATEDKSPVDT
Sequence of Glucocorticoid receptor (Homo sapiens) (P04150 whole entry, looked up, the tested form may be a part): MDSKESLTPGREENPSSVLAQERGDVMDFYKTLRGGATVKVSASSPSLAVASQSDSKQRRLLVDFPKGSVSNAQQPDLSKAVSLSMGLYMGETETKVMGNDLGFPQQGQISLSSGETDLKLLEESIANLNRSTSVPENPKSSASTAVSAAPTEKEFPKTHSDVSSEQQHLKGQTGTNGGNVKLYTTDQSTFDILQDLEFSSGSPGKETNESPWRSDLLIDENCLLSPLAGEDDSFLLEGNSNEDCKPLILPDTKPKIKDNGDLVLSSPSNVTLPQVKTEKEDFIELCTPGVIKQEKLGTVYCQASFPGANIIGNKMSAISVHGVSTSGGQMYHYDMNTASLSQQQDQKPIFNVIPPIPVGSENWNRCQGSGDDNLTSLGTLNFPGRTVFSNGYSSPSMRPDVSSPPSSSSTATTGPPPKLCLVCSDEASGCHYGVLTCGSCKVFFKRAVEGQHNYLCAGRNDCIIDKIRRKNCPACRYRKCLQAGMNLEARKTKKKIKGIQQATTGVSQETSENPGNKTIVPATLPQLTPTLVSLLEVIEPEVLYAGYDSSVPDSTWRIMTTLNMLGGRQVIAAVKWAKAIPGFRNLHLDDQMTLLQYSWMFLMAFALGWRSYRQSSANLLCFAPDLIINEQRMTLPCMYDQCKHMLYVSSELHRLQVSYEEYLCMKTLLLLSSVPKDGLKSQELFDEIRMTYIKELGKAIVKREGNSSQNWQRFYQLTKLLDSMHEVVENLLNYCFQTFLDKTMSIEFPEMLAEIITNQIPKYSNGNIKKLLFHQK
Sequence of Cytochrome P450 1A2 (Homo sapiens) (P05177 whole entry, looked up): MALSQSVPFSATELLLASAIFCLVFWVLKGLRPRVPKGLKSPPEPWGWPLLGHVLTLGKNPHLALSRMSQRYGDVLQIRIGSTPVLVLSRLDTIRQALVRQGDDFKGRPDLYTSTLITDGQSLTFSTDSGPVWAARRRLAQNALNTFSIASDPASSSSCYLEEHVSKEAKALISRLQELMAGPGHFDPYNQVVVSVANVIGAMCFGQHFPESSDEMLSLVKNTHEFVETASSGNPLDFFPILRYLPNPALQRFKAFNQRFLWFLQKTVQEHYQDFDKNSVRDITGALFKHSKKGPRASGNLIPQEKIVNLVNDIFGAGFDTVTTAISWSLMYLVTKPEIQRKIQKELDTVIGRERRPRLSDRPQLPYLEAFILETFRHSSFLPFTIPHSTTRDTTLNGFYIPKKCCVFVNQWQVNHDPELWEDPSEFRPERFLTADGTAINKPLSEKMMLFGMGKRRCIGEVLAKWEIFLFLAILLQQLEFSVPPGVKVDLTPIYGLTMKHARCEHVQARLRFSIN
Sequence of Ubiquitin carboxyl-terminal hydrolase 1 (Homo sapiens) (O94782 whole entry, looked up): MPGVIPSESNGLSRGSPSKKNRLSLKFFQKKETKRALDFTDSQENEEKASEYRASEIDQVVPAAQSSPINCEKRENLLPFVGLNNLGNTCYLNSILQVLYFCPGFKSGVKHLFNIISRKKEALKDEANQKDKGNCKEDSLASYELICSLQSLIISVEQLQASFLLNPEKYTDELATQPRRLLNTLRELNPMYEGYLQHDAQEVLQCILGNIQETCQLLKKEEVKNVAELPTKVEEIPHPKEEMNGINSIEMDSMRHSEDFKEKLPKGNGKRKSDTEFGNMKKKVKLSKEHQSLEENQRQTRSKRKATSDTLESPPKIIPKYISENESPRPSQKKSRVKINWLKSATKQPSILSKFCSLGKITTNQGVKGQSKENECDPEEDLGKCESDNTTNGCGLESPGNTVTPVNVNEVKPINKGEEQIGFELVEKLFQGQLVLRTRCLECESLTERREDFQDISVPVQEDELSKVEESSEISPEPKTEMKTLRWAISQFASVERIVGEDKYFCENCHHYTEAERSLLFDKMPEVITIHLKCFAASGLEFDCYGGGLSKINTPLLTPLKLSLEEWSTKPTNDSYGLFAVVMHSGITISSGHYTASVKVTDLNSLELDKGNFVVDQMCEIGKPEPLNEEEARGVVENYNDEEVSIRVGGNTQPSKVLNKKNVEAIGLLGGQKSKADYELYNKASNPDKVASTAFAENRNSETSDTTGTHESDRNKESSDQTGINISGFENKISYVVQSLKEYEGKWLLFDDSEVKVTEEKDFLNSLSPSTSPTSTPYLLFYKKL
Sequence of Cytochrome P450 3A4 (Homo sapiens) (P08684 whole entry, looked up): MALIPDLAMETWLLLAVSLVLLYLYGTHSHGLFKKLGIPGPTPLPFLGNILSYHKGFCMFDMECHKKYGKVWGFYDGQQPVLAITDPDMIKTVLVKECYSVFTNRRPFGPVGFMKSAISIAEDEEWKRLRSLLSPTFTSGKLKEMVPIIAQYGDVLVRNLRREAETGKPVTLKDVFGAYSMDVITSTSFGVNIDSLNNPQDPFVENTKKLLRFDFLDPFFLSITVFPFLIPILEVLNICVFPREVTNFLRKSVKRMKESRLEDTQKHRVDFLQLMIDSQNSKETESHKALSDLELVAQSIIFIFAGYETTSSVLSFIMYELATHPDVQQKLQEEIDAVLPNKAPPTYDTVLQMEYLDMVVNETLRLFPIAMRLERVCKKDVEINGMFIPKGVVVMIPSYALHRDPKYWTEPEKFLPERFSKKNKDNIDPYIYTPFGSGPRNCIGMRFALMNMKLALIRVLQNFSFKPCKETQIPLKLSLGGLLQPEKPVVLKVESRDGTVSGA
Sequence of Lysosomal acid glucosylceramidase (Homo sapiens) (P04062 whole entry, looked up): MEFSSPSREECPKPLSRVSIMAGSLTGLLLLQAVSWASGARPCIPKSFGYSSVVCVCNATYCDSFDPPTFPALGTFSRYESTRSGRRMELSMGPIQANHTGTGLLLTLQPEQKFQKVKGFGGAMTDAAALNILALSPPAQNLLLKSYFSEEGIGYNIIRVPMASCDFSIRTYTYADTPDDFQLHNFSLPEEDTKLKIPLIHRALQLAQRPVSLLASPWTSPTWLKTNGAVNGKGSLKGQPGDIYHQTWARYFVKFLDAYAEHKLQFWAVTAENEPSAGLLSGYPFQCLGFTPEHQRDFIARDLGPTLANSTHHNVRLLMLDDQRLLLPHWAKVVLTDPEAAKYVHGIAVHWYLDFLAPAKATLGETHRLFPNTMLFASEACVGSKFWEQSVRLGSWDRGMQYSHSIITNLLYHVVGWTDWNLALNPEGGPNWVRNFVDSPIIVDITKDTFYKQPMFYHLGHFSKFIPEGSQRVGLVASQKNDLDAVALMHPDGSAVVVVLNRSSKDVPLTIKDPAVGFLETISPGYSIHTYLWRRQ
Sequence of Cytochrome P450 2C9 (Homo sapiens) (P11712 whole entry, looked up): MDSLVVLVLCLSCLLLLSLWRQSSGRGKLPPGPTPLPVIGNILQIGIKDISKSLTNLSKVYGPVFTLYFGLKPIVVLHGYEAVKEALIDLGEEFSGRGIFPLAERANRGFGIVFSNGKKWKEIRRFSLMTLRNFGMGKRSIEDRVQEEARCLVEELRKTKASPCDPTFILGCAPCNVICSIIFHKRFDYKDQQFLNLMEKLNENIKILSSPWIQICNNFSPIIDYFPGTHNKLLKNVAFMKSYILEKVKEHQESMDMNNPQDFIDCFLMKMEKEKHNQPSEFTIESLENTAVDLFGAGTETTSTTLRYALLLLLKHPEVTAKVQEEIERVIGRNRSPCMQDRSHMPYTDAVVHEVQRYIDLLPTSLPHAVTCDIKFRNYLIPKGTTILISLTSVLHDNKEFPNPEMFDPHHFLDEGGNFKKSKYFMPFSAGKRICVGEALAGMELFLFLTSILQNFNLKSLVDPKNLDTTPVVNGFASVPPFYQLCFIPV

Consider `COc1ccccc1CCn1c(=O)c(-c2cccc(F)c2)nc2cncnc21`, for which the Potency in test [1] is 2.51 µM (active).

Take `Cn1c(=O)c(-c2ccccc2)nc2cncnc21`: the Potency in [2] is > 11.4 µM (inactive); in test [4], 0.631 µM (active); in [7], > 46 µM (inactive). The activity change, negative = inhibition in test [3] was -7.79% (inactive); in [5], -9.84% (inactive); in [11] it was 6.1% (inactive). The activity, negative = inhibition in [6] is -4.68% (inactive). In addition, in [8], the outcome was inactive. Also, the Potency result in [9], in test [10], in [12], in test [13], in test [14] and in test [15] was “inactive” in each case. Also, the figures for the max response in test [11] (setting [20]) and in test [11] (setting [21]) were 8.5% and 16.6%, respectively.

Consider `Cc1ccccc1-c1nccc(NCCN2CCOCC2)n1`, for which the Potency in test [2] was > 11.4 µM (inactive); in test [4] it was 5.01 µM (active); in [16], > 46 µM (inactive); in [7], > 46 µM (inactive). Also, the activity change, negative = inhibition in test [3] was 20.7% (inactive); in test [5], -13.9% (inactive); in test [11], 3.61% (inactive). Moreover, the activity, negative = inhibition in [6] was -1.96% (inactive). Further, in test [8], the result was inactive. Further, the Potency entry in [10], in [12], in test [13], in test [14] and in test [15] was “inactive” in each case. In addition, the figures for the max response in test [11] (setting [20]) and in test [11] (setting [21]) were 17.5% and 21.4%, respectively.

For `COc1ccc(-n2c(=O)c(-c3cn(C)c4ccccc34)nc3cnc(N4CCOCC4)nc32)cc1`, the Potency is > 11.4 µM (inactive) in test [2], > 9.22 µM (inactive) in [16] and > 46 µM (inactive) in test [7]. Also, the activity change, negative = inhibition in test [3] is 11.1% (inactive); in test [5] it was -2.62% (inactive); in test [11], 7.4% (inactive). For the same compound, in test [6], the activity, negative = inhibition was 3.33% (inactive). Moreover, the outcome in [8] was inactive. Besides, the Potency entry in test [9], in [12], in test [17], in test [14] and in test [15] was “inactive” throughout. Moreover, the max response was determined as 4.27% in test [11] (setting [20]) and 9.94% in test [11] (setting [21]).

As to `N#CCCn1c(=O)c(-c2ccc(F)cc2)nc2cnc(N3CCOCC3)nc21`, the activity change, negative = inhibition in [3] was -0.71% (inactive); in test [5], 13.6% (inactive); in test [11] it was 3.46% (inactive). For the same compound, the activity, negative = inhibition in [6] was 10.6% (inactive). For the same compound, the Potency was > 9.22 µM (inactive) in test [16] and > 46 µM (inactive) in test [7]. Further, the call in test [8] was inactive. Besides, the Potency result in test [9], in [12], in [17], in [14] and in test [15] was “inactive” in each case. The max response in test [11] (setting [20]) worked out at 20.8%; in [11] (setting [21]) it was 23%.

For the compound `FC(F)(F)c1ccccc1-c1ccc2ncnc(NCc3cccnc3)c2c1`, the Potency was > 11.4 µM (inactive) in [2]; 1 µM (active) in test [4]; > 46 µM (inactive) in test [16]; > 46 µM (inactive) in test [7]; 1.58 µM (active) in [18]; 0.0079 µM (active) in test [19]. For the same compound, the results for the activity change, negative = inhibition in [3], in test [5] and in test [11] were 5.26% (inactive), 21.5% (inactive) and -7.13% (inactive), respectively. In test [6], the activity, negative = inhibition was -18.4% (inactive). Besides, in test [8], the call was inactive. Moreover, the Potency result in [10], in [12], in test [13], in test [14] and in [15] was “inactive” in each case. In addition, the max response in test [11] (setting [20]) was determined as 9.95%; in [11] (setting [21]), 2.08%.

For the compound `COCCNc1cc(-c2ccccc2C)ncn1`, the Potency in [2] was > 11.4 µM (inactive); in test [4], 15.8 µM (active); in test [16] it was > 46 µM (inactive); in [12] it was 12.6 µM (active). Also, the activity change, negative = inhibition in [3] was 5.04% (inactive); in [5], 5.56% (inactive); in [11], 6.88% (inactive). In addition, in [6], the activity, negative = inhibition is 13.1% (inactive). The compound was called inactive in [8]. Besides, the Potency result in [9] and in [15] was “inactive” throughout. For the same compound, the values for the max response in test [11] (setting [20]) and in test [11] (setting [21]) were 3.79% and 8.94%, respectively.

The values are drawn from PubChem BioAssay (NCATS).
